Laboratory results published in the supplement of paper PMC9694430.

Key:
Assay in all cases: thermal shift delta Tm vs DMSO control; higher = stronger stabilization (binding)
Settings in all cases: 12.5 µM; protein concentration 2 µM
[1] = tested on: LOC_OS01G01410-cb001
In short: (§1)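 Purified, E. coli-expressed rice kinase domain constructs were tested by differential scanning fluorimetry in 96-well plates: 19.5 μl of 2 μM kinase in 100 mM potassium phosphate pH 7.5, 150 mM NaCl, 10% glycerol, 5 × SYPRO Orange, plus compound in DMSO. Fluorescence was read from 25°C to 95°C at 0.05°C/s. Melting temperatures came from Boltzmann fits, and the shift is the triplicate mean relative to protein with DMSO alone.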

[2] = tested on: LOC_OS01G02750-cb003
In short: as §1

[3] = tested on: LOC_OS01G10900-cb004
In short: as §1

[4] = tested on: LOC_OS01G13800-cb001
In short: as §1

[5] = tested on: LOC_OS01G14860-cb001
In short: as §1

[6] = tested on: LOC_OS01G21960-cb002
In short: as §1

[7] = tested on: LOC_OS01G39600-cb002
In short: as §1

[8] = tested on: LOC_OS01G48390-cb002
In short: as §1

[9] = tested on: LOC_OS01G51400-cb002
In short: as §1

[10] = tested on: T1, LOC_OS01G52050-cb004
T1 sequence (whole entry): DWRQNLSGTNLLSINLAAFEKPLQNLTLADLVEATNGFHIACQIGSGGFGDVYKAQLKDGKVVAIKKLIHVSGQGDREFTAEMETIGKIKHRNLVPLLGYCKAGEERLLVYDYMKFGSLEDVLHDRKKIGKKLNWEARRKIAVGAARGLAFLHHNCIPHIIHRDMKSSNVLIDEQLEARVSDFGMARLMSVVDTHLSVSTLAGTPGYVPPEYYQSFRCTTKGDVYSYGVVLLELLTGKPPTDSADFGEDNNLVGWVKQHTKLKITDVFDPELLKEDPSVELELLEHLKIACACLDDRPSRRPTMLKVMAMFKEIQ
In short: as §1

[11] = tested on: LOC_OS01G57100-cb003
In short: as §1

[12] = tested on: LOC_OS01G60330-cb001
In short: as §1

[13] = tested on: LOC_OS01G60700-cb002
In short: as §1

[14] = tested on: LOC_OS01G63280-cb003
In short: as §1

[15] = tested on: LOC_OS01G67340-cb003
In short: as §1

[16] = tested on: LOC_OS01G70970-cb002
In short: as §1

[17] = tested on: LOC_OS02G07810-cb001
In short: as §1

[18] = tested on: LOC_OS02G08530-cb003
In short: as §1

[19] = tested on: LOC_OS02G14120-cb001
In short: as §1

[20] = tested on: LOC_OS02G17970-cb001
In short: as §1

Row | Structure (SMILES) | thermal shift delta Tm [1] [°C] | thermal shift delta Tm [2] [°C] | thermal shift delta Tm [3] [°C] | thermal shift delta Tm [4] [°C] | thermal shift delta Tm [5] [°C] | thermal shift delta Tm [6] [°C] | thermal shift delta Tm [7] [°C] | thermal shift delta Tm [8] [°C] | thermal shift delta Tm [9] [°C] | thermal shift delta Tm [10] [°C] | thermal shift delta Tm [11] [°C] | thermal shift delta Tm [12] [°C] | thermal shift delta Tm [13] [°C] | thermal shift delta Tm [14] [°C] | thermal shift delta Tm [15] [°C] | thermal shift delta Tm [16] [°C] | thermal shift delta Tm [17] [°C] | thermal shift delta Tm [18] [°C] | thermal shift delta Tm [19] [°C] | thermal shift delta Tm [20] [°C]
1 | COCCOc1ccc2c(c1)ncn2-c1ccc2cccc(N3CCC(N)CC3)c2n1 | 0.39 | 7.25 | 1.08 | -0.56 | 1.89 | 3.75 | 2.09 | 0.21 | -0.08 | 10.9 | 1.13 | 0.82 | 0.15 | 1.35 | 2.25 | 8.53 | 0.59 | 3.85 | 11 | 0.26
2 | CC(C)(C)c1nc(-c2cccc(NS(=O)(=O)c3c(F)cccc3F)c2F)c(-c2ccnc(N)n2)s1 | 1.54 | 0.76 | 0.26 | 0.08 | 8.58 | 1.84 | -9.31 | 0.37 | 0.33 | 1.56 | 2.01 | 7.29 | 1.89 | 19.8 | 1.21 | 3.43 | 1.44 | 1.92 | 3.94 | 1.55
3 | Cc1ccc(NC(=O)c2ccc(CN3CCN(C)CC3)cc2)cc1Nc1nccc(-c2cccnc2)n1 [Imatinib (STI571)] | 0.68 | 0 | 1.47 | -0.47 | 0.24 | -0.24 | -0.27 | 1.69 | 0.14 | 0.62 | 1.6 | 0.71 | 0.95 | 0.65 | 0.52 | 0.38 | 0.18 | 1.39 | 1.22 | 0.21
4 | COc1ccc([C@@H]2OC[C@H]3[C@@H]2CO[C@@H]3c2ccc(O[C@@H]3O[C@H](CO)[C@@H](O)[C@H](O)[C@H]3O)c(OC)c2)cc1OC [Forsythin] | 0.23 | 1.02 | 0.51 | -0.29 | 0.27 | 0.16 | -0.84 | 0.13 | 0.31 | 1.57 | 0.47 | -0.03 | -0.08 | -0.19 | 0.01 | 0.21 | -0.9 | 0.57 | 0.19 | -0.6
5 | CNC(=O)c1cc(COc2nnc(Nc3ccc(Cl)cc3)c3ccoc23)ccn1 [Telatinib] | 0.67 | 0.92 | 0.29 | 0.36 | 0.15 | 0.85 | -0.38 | 0.26 | 0.08 | 0.21 | 1.9 | 0.6 | 0.35 | 0.76 | 0.82 | 0.19 | 0.85 | 0.69 | -0.19 | 1.35
6 | COc1ccc2[nH]cc(/C=C3\C(=O)Nc4ccc(NC(=O)CCN5CCCCC5)cc43)c2c1 | 0.24 | 1.49 | 0.91 | 1.6 | 2.18 | 1.64 | 0.22 | 0.82 | 0.58 | 0.72 | 0.21 | 1.51 | 1.62 | 1.06 | 1.09 | 0.85 | 0.83 | 1.82 | 1.59 | 1.88
7 | COc1ccc(-c2ccc3c(N4CCOC[C@@H]4C)nc(N4CCOC[C@@H]4C)nc3n2)cc1CO | 0.54 | 0.23 | 0.08 | 0.21 | 0 | -0.12 | -0.26 | 0.01 | -0.16 | 0.06 | 0.87 | 0.93 | 0.64 | -0.13 | -0.69 | 0.1 | 0.28 | 0.31 | -1.22 | -0.06
8 | CCCS(=O)(=O)Nc1ccc(F)c(C(=O)c2c[nH]c3ncc(Cl)cc23)c1F | 2.48 | 2.88 | 1.45 | -0.05 | 0.85 | 0.52 | 2.73 | 3.29 | 0.32 | 1.3 | 0.54 | 2.26 | 1.16 | 5.8 | -0.05 | 2.74 | 1.49 | 0.84 | 1.51 | 0.28
9 | COc1cc2ncnc(Oc3ccc(CC(=O)Nc4cnn(C(C)C)c4)cc3)c2cc1OC | 0.27 | 0 | 0.09 | -0.43 | 0.03 | 0.08 | -1.25 | 0.97 | 0.22 | -0.1 | 0.71 | 0.05 | 1.1 | 0.13 | -0.21 | 0.47 | 0.52 | 0.53 | 0.06 | 0.84
10 | Cc1cc(Nc2cc(CN3CCOCC3)c3nc(C)c(Cc4ccc(Cl)cc4F)n3n2)n[nH]1 | 2.97 | 3.19 | 1.89 | -0.62 | 7.26 | 2.02 | 2.41 | 5.72 | -0.5 | 1.05 | 0.41 | 3.94 | -0.8 | 0.12 | 1.73 | 1.25 | 0.19 | 0.8 | 8.86 | -0.03
11 | O=c1cc(N2CCOCC2)oc2c(-c3cccc4c3sc3ccccc34)cccc12 | -0.61 | -1.71 | 3.77 | -1.29 | 0.08 | -0.64 | -1.62 | -0.49 | -1.28 | -0.72 | 0.74 | 0.23 | -0.43 | -0.77 | -0.51 | -0.71 | -0.42 | 0.52 | 0.46 | 0.12
12 | O=C(O)CCC(=O)Nc1ccc(Br)cn1 [Bikinin] | 0.12 | 0.77 | -0.24 | 0.21 | 1.54 | 0.85 | -0.26 | 0.5 | 0.37 | 0.34 | 3.66 | 0.91 | 0.53 | 0.52 | 0.6 | 0.23 | 0.66 | 0.69 | 0.3 | 0.9
